# Experimental data taken from ChEMBL document CHEMBL3988442, “University of Dundee, Small-Polar-MMV Screening Library” (2021).
# Biological target: T1, Tyrosyl-tRNA synthetase, putative (Trypanosoma cruzi (strain CL Brener)) (UniProt Q4DSP6)
# T1 sequence (whole entry): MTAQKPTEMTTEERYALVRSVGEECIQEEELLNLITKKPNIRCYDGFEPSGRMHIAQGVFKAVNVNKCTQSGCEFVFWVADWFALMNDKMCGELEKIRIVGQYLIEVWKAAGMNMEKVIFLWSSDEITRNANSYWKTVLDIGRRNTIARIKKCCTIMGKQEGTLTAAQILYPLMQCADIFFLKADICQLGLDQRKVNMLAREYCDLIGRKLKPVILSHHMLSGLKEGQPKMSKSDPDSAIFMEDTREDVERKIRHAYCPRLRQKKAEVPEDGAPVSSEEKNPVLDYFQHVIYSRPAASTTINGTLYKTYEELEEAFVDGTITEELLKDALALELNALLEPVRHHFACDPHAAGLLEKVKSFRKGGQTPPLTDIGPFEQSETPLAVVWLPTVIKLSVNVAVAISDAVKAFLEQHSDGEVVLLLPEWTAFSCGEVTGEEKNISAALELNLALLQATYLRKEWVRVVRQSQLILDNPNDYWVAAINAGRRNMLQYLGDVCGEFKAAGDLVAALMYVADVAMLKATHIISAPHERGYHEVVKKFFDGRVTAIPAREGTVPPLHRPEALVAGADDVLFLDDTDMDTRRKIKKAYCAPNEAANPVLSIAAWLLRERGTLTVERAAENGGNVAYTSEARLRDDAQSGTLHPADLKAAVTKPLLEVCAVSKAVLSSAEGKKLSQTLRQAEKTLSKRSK
# Experiment: Trypanosoma cruzi tyrosyl tRNA synthetase (TcYRS) _High Tyrosine SOP
# Format: functional
# Set-up: scale not given: in the data most compounds retested in dose-response had high values
# Settings: 30 µM
row,Structure (SMILES),Percent Effect [%]
1,CN1CC(=O)N(c2cnn(C)c2)CC12CCN(Cc1ccccc1)C2 (centres undefined),5.21
2,NC(=O)C(CNC(=O)Cc1ccc(F)cc1)Cc1ccc(F)cc1 (centres undefined),0
3,O=C(N1CCOCC1)N1CCc2ncnc(NC3CC3)c2CC1,0.99
4,Cn1cccc1C(=O)N1CCn2cc(CNC(=O)CC3CC3)nc2C1,8.51
5,Clc1cc(CN2CCCC2Cn2cncn2)c2ncccc2c1 (centres undefined),2.97
6,CCc1nnc2n1CCN(Cc1csc(-c3cnn(C)c3)n1)C2,5.26
7,COc1ccc(C(CNC(=O)Nc2cn[nH]c2)N2CCOCC2)cc1 (centres undefined),10.5
8,Cc1nn(C)c(C)c1C1CCCN1CC(=O)Nc1ccncc1 (centres undefined),-0.493
9,Cc1nn(C)c(N(C)C)c1CNC1CCc2c(F)cccc21 (centres undefined),6.37
10,Cc1ccccc1C(=O)CN1C(=O)c2ccccc2CS1(=O)=O,-25.9
11,CS(=O)(=O)N1CCC(C(=O)NC(Cc2ccsc2)c2ccccn2)CC1 (centres undefined),5.38
12,COc1cccc(Cc2nnc(SC3CCOC3=O)o2)c1 (centres undefined),-4.92
13,Cc1ccc(N2CCC3(CC2)CC(OCC(=O)N(C)C)CO3)nn1 (centres undefined),2.16
14,CC(NC(=O)NCc1cccnc1N1CCCCC1)c1nccs1 (centres undefined),5.83
15,CCc1ccc(NS(=O)(=O)CC2=NC(=O)n3cccc3C2=O)cc1,-8.47
16,c1ncn(CC2CCCN(Cc3nc(C4CC4)no3)C2)n1 (centres undefined),6.4
17,N#Cc1ccc(C(=O)N2CCC3(CC2)C(=O)Nc2ccccc23)cn1,10.8
18,Cc1ccc(-c2nc(CNCCn3cccn3)cs2)o1,11.3
19,Cc1cnc2n(c1=O)CC(C(=O)Nc1ccccc1Cl)CS2 (centres undefined),1.07
20,CCn1c(N)nc2cc(C(=O)NCCc3ccccc3C)cnc21,5.38

row,Structure (SMILES),Percent Effect [%]
1,O=C(NCCCN1CCCC1)c1n[nH]c(=O)c2ccccc12,6.8
2,Cc1nc(CN2CCCC(NCCOCC(F)(F)F)C2)no1 (centres undefined),4.43
3,O=C1C[C@H]2[C@@H](CCN2C(=O)c2ccccc2)N1CCN1CCOCC1,2.08
4,CC(C)Oc1ncccc1CNC(=O)N1CCC(C(N)=O)C1 (centres undefined),1.47
5,CNc1nc2c(c(C(=O)N3CCCC3)n1)CN(Cc1nccn1C)CC2,7.29
6,CC(C)NC(=O)c1sccc1N(C)S(=O)(=O)c1ccc(Cl)cc1,-2.13
7,COc1nn(C)c2c1CCCN(C(=O)c1ccccc1)C2,4.95
8,COCC(=O)N1CC[C@@H]2O[C@H](COCc3ccncc3)CC[C@@H]21,1.08
9,Fc1ccc(-c2cnc(CN3CCCC3Cn3cccn3)o2)cc1 (centres undefined),2.46
10,O=C(C1CC=CC1)N1CCc2c(COCc3ccncc3)cncc2C1,11.5
11,O=C(NCC(F)(F)F)NC1CCCc2c1cnn2CCO (centres undefined),2.73
12,O=C(CCOc1ccccc1)N1CCC(Nc2cccnn2)CC1,6.4
13,Cc1cc(CN2CCN(c3ccc4nncn4n3)C(C)C2)no1 (centres undefined),9.71
14,Cc1n[nH]c(C)c1C1COCCN1C(=O)Cc1cccc(F)c1 (centres undefined),-1.07
15,CCC(C)(NCC(=O)Nc1ccccc1)c1nc(C)cs1 (centres undefined),1.07
16,Cc1ccc(-c2nnc(CN3CCc4cnc(C)nc4C3)o2)cc1,18.8
17,Cc1cccc2c1OCCC2NCc1c(C)nn(C)c1N(C)C (centres undefined),1.47
18,CC(C#N)CSc1ccccc1NCC(=O)NCc1ccccc1 (centres undefined),-2.15
19,O=C(Cn1cc(I)cn1)N1CCCC1,5.29
